Source: PubChem BioAssay (several laboratories)
MazF activator: MazEF (E. coli) toxin RNase activation; FAM/BHQ RNA-DNA oligo cleavage fluorescence, 5 h; activation, % at 20 µM; AID 504720; 0.32% of 350,000 active; in the data active means activation above about 50%
Target sequence (P0AE70 whole entry, looked up): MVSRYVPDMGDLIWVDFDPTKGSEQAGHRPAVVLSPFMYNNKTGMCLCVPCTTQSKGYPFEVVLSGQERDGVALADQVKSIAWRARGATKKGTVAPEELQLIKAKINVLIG
CCHFV vOTU inh: blocks the CCHF virus ovarian tumor domain protease; CCHFV vOTU protease, Pep-AMC fluorescence; inhibition, % at 11.5 µM; 0.55% of 370,000 active; further: 0% = vehicle wells with enzyme and 100% = no enzyme wells
Mtb betalactam: beta-lactam sensitization of Mtb H37Rv. M. tuberculosis H37Rv growth with meropenem, percent inhibition. inhibition, % at 25 µM. 0.27% of 330,000 active; call rule not given here;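 further: growth measured after seven days incubation then overnight dye step; 0% = bacteria only wells and 100% = bacteria with antibiotic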
FBA Mtb inh: Mtb fructose-bisphosphate aldolase inhibition | P9WQA3 | purified M. tuberculosis FBA, fluorescence read-out | inhibition, % at 1 µM | 2.3% of 360,000 active | AID 588726; in the data active means inhibition above about 27%;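 further: 0% = vehicle and 100% = reference inhibitor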
Target sequence (P9WQA3 whole entry, looked up): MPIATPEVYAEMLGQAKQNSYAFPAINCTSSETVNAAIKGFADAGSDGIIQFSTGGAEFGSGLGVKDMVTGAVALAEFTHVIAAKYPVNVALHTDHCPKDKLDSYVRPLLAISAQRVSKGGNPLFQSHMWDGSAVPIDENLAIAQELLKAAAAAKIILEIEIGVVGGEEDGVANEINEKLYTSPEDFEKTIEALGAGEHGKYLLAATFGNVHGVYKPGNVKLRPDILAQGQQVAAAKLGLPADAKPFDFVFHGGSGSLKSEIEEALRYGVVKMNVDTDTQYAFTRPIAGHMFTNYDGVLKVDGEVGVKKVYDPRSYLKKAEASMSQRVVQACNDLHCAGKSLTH
GDH-TPI inh: GDH-TPI coupled enzyme inhibition counter-screen; GDH-TPI coupled enzyme counterscreen, NADH absorbance; 1.2% of 360,000 active; AID 588335; inhibition, % at 4.8 µM;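 further: 0% = DMSO wells and 100% = wells lacking the enzyme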
Numbers without * were called inactive; · = no result shown; + = active, no number. Shown are actives, neighbours in structure and some others; about 4% of the full set was active somewhere. Unless noted, no stated cut-off is given here; in the data, active means inhibition above about 30%; inactive means the rest.

SMILES	MazF activator	CCHFV vOTU inh	Mtb betalactam	FBA Mtb inh	GDH-TPI inh
N=c1c(C(=O)NCC2CCCO2)cc2c(=O)n3ccccc3nc2n1Cc1ccc(Cl)cc1 (stereo not given)	7	-194	4	+	0
COc1ccc(/C=N/NC(=O)c2cccnc2)cc1COc1ccc(NC(C)=O)cc1	1	14	-4	-8	31*
O=C(CN1C(=O)S/C(=C\C=C\c2ccccc2)C1=O)Nc1ccc(O)cc1	11	9	-3	0	33*
CCn1nc(-c2ccccc2)c2nc3ccccc3nc21	786*	3	-4	0	14
CCC(=O)Nn1cnc2c(c1=O)C1(CCCCC1)Cc1ccccc1-2	-2	9	-3	2	-2
O=C(c1cccc(F)c1)N1CCCC(c2nc(-c3cccs3)no2)C1 (stereo not given)	·	-10	·	·	·
CCOc1ccc(CNC(=S)N/N=C/c2ccc(OC)c(OC)c2)cc1	-6	12	11	-2	42*
COc1cc(OC)cc(C(=O)N2CCN(C3CCCCC3)CC2)c1	2	-10	-13	0	9
COc1ccc(/C=N/NC(=S)Nc2ccccc2[N+](=O)[O-])cc1O	7	0	-5	-9	49*
COc1ccccc1CNC(=O)COc1ccccc1C	8	-5	0	0	8
Cc1ccc(NC(=O)/C(=C\C=C\c2ccccc2)NC(=O)c2ccccc2)cc1	2	24	-11	0	51*
CNc1nc2sc3c(c2c(=O)n1C)CC(C)(C)SC3	7	-174	18	185*	8
CC(C)(C)c1cccc(N/C(=C\C(=O)c2ccccc2)c2ccccc2)c1	·	-5	·	·	·
Oc1ccc(/C=N/n2c(-c3ccccc3)n[nH]c2=S)cc1Br	10	-1	2	-1	48*
O=C(Nc1ccc(C(=O)N2CCOCC2)cc1)c1cnn2c(C(F)F)cc(-c3ccccc3)nc12	66*	12	-2	1	-7
NC(=O)c1ncn([C@@H]2O[C@H](C(=O)N[C@H](Cc3c[nH]c4ccccc34)C(=O)N3CCN(CC(=O)N4CCCC4)CC3)[C@@H](O)[C@H]2O)n1	·	-13	·	·	·
CN(C)c1ccc(/C=N/NC(=O)c2cccc(N3CCCC3=O)c2)cc1	1	5	-1	-8	46*
CCCOc1ccccc1C1C(C(=O)OC)=CN(C(C)C)C=C1C(=O)OC	0	-143	-6	165*	13
O=C(NCc1ccccc1)Nc1cccn(Cc2ccc(F)cc2)c1=O	4	-28	-3	14	-7
CC(=O)Nc1ccc(OCC(C)CN2CCC(C(O)(c3ccccc3)c3ccccc3)CC2)cc1 (stereo not given)	·	-9	·	·	·
CCC(C)(C#CCN1CCCCC1)OCCC#N (stereo not given)	-2	-2	7	1	-2
Cc1ccc2c(c1)C(O)(CC(=O)/C=C/C=C/c1ccccc1)C(=O)N2 (stereo not given)	2	12	-5	-5	38*
COC(=O)[C@H](C)N(CCc1cn(Cc2ccccc2)nn1)S(=O)(=O)c1ccccc1Br	·	15	·	·	·
O=C(COC(=O)c1ccc(O)cc1)Nc1cc(C(F)(F)F)ccc1N1CCOCC1	4	0	-2	3	-3
COc1ccc(-c2ncn(CCc3ccccc3OC)c2CC(C)C)cc1	·	25	·	·	·
SMILES	MazF activator	CCHFV vOTU inh	Mtb betalactam	FBA Mtb inh	GDH-TPI inh
O=C(Cc1ccccc1Cl)Nc1ccc(S(=O)(=O)Nc2nccs2)cc1	-1	1	-1	-1	-1
Cc1ccc(C2c3c(n[nH]c3C)C(=O)N2Cc2ccccc2)cc1 (stereo not given)	·	11	·	·	·
CC(C)C[C@H](NC(=O)c1ccco1)C(=O)N1CCC[C@H]1C(=O)NCc1ccccc1	·	2	·	·	·
Cc1ccc(N=Cc2sc(O)c3ccccc23)c(C)c1	691*	-16	3	-1	15
COc1cccc(CNC(=O)C[C@H]2CC[C@H]3[C@@H](COc4ccc(NC(=O)c5cccs5)cc4C(=O)N3C)O2)c1	·	-13	·	·	·
C=CCN1C(=O)[C@@H](CC(=O)NCc2ccc(C)o2)[C@]2(C(=O)OCC)CCCCC/C=C/12	·	-1	·	·	·
CN1C(=S)SC(C)(C)C1/[N+]([O-])=C/c1cccnc1 (stereo not given)	11	11	-4	-2	-10
COc1cccc(/C=N/Nc2cc(-n3nc(C)cc3-c3ccccc3)ncn2)c1O	27	-12	15	-1	35*
Nc1c(C(=O)NCCN2CCOCC2)c2nc3ccccc3nc2n1CCc1ccccc1F	-4	-98	64	124*	27
O=C(Oc1ccc(/C=N/NC(=O)c2ccccc2O)cc1)c1ccccc1	-1	-8	98	2	17
COc1cccc(N=Nc2ccc3ccccc3c2O)c1	76*	-14	3	-2	2
O=C(Nc1cccc([N+](=O)[O-])c1)NC1CCS(=O)(=O)C1 (stereo not given)	2	-3	3	2	1
O=C(Cc1n[nH]c(=O)[nH]c1=O)N/N=C/c1c(O)ccc2ccccc12	71*	24	5	-3	12
COc1ccc(/C(C)=N/NC(=O)Cc2cc(=O)[nH][nH]2)cc1OC	·	-3	·	·	·
O=C(/C=C/c1ccccc1O)c1ccco1	-25	-11	95	-4	33*
CCNC(=S)NNC(=O)c1cc(-c2ccc(OCC)cc2)nc2ccccc12	-1	4	52	11	37*
Cc1cc(Nc2ccc([N+](=O)[O-])cc2)c2ccccc2n1	-9	4	1	-2	25
O=C(C(=O)N1CCC(CNS(=O)(=O)c2ccccc2OC(F)(F)F)CC1)c1cccs1	·	7	·	·	·
COc1ccc(CCC(=O)Nc2c(-c3ccc(N(C)C)cc3)[nH][nH]c2=O)cc1	·	109*	·	2	·
Oc1ccc(Cl)cc1/C=C/c1ccc2cccc(O)c2n1	60*	-6	·	-4	7
Cc1cc(O)c(C(C)C)cc1N=Cc1ccc(N(C)C)cc1	0	19	·	-1	46*
c1ccc(Cn2ccc3ccc(-c4ccc5ccn(Cc6cccc(-c7ccsc7)c6)c5c4)cc32)cc1	·	5	·	·	·
Cc1ccc(-c2n[nH]c(=S)n2/N=C/c2ccc(C(=O)O)cc2)cc1	2	8	3	-1	3
Cc1ccccc1C1C(C#N)=C2N=C(N)c3c(sc4c3CCCCC4)N2C2=C1C(=O)CC(C)(C)C2 (stereo not given)	165*	20	88	7	14
CCC(=O)N1N=C(c2ccccc2)CC1c1ccccc1 (stereo not given)	0	-8	2	-1	0
CCN(CC)S(=O)(=O)c1ccc(N/N=C/c2ccc(O)cc2O)nc1	4	16	13	-2	40*
